Only some compounds are listed: those with a hit (about 27% of all), similar ones and a draw of the others.
CYP2C9 inh: inhibitors of human CYP2C9. P11712. CYP2C9 Supersomes, luciferin-H conversion, luminescence. inhibition, % at 5 µM. actives 20% (n = 96,000);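 active = blocking of liver enzyme CYP2C9 beyond about 50% at 5 µM, limit read from the data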
CYP2C19 inh: inhibitors of human CYP2C19; actives 21% (n = 96,000); AID 778; CYP2C19 Supersomes, luciferin-H EGE luminescence, 30 min; P33261; inhibition, % at 5 µM;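 active = CYP2C19 inhibition above a set limit at 5 µM in the primary screen, cut at about 50% in these data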
Target sequence (P33261 whole entry, looked up): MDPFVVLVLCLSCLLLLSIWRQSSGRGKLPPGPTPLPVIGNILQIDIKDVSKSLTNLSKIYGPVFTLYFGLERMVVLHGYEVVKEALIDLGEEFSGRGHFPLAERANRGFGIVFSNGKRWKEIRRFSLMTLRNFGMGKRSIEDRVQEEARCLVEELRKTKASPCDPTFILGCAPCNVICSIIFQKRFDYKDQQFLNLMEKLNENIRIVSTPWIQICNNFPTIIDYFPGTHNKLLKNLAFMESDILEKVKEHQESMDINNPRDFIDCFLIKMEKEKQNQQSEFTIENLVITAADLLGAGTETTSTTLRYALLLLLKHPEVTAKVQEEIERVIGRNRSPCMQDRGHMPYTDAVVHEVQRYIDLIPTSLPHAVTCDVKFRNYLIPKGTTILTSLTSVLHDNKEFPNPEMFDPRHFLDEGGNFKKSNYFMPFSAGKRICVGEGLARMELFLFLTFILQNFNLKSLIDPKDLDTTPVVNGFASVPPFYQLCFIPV
CYP2C9 activ: CYP2C9 (human) activation | recombinant CYP2C9, luciferin-H conversion, luminescence; active compounds read high; factor 1 = untreated enzyme, 0 = blocked | activation factor at 5 µM | actives 1.4% (n = 96,000) | AID 1024;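 active = activation factor of 2 or more for CYP2C9 at a 5 µM dose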
CYP2C19 activ: cytochrome P450 2C19 (human) activation | P33261 | recombinant CYP2C19, luciferin-H EGE luminescence; active compounds read high; 0 = fully inhibited enzyme, 1 = untreated enzyme | activation factor at 5 µM | 96,000 tested, under 10 active | AID 1025;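 active = activation factor of at least 2 at 5 µM in the primary screen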
Cav3 T inh: inhibitors of human Cav3.2 T-type calcium channel. O95180. actives 4% (n = 100,000). B-score at 10 µM. Cav3.2-expressing cells, Fluo-4 calcium fluorescence FDSS; active compounds read low;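 active = single-dose well whose peak fluorescence ratio is a statistical outlier from its plate by either plate-standardised score or position-corrected B-score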
Large screens that a line does not name were inactive.

Cn1c(=O)c2c(ncn2Cc2ccc(Cl)c(Cl)c2)n(C)c1=O	CYP2C9 inh 61, CYP2C19 inh 92
CCN(CC)C(=O)C1CCCN(Cc2ccccc2C(F)(F)F)C1 (stereo not given)	CYP2C19 inh 58 (no result: Cav3 T inh)
CCOC(=O)c1ccc(NC(=O)CCc2nc(-c3cccc(C)c3)no2)cc1	CYP2C9 inh 52
Cc1ccc(NS(C)(=O)=O)c(C(=O)c2ccccc2)c1	CYP2C19 inh 70
COc1ccc(NC(=O)N2CCC(n3nnc4cc(C)ccc43)CC2)cc1	none (no result: CYP2C9 inh, CYP2C19 inh, CYP2C9 activ, CYP2C19 activ)
COC(=O)CCC(=O)N1CCc2cc(S(=O)(=O)N3CCc4ccccc43)ccc21	none (no result: Cav3 T inh)
O=C(c1cccc(Cl)c1)N1CCC(=O)N(C(CO)Cc2ccccc2)CC1 (stereo not given)	none (no result: CYP2C9 inh, CYP2C19 inh, CYP2C9 activ, CYP2C19 activ)
CC1CCN(C(=O)CSCC(=O)Nc2nc(-c3cccs3)cs2)CC1	Cav3 T inh -5.69 (no result: CYP2C9 inh, CYP2C19 inh, CYP2C9 activ, CYP2C19 activ)
CSc1ncccc1C(=O)OCn1nnc2ccccc2c1=O	none
CCCc1cc(=O)n2[nH]c(CCc3ccccc3)nc2n1	CYP2C9 inh 52
CCOc1ccc(NC2c3ccccc3C(=O)N2c2ccc(Cl)cn2)cc1 (stereo not given)	none (no result: CYP2C9 inh, CYP2C19 inh, CYP2C9 activ, CYP2C19 activ)
O=C(Nc1ccccn1)c1cc2ccccc2o1	none (no result: CYP2C9 inh, CYP2C19 inh, CYP2C9 activ, CYP2C19 activ)
O=C(COc1cccc2ccccc12)N1c2ccccc2CCc2ccccc21	CYP2C9 inh 84.0, CYP2C19 inh 76.5, Cav3 T inh -6.65
CCOCC(=O)Nc1ccc(S(=O)(=O)NCCc2ccccc2)cc1	CYP2C19 inh 60 (no result: Cav3 T inh)
C/C(=N\NC(=O)c1ccccc1O)c1c(O)cc(C)oc1=O	CYP2C9 inh 62
COc1cc(NC(=O)CN2c3cccc4cccc(c34)S2(=O)=O)cc(OC)c1OC	none
Cc1c(Br)c([N+](=O)[O-])nn1CC(=O)NCc1cccs1	none (no result: Cav3 T inh)
Cc1nn(-c2ccccc2)c2c1C(O)n1c(nc3ccccc31)S2 (stereo not given)	CYP2C9 inh 58, CYP2C19 inh 70
COCCNC(=O)c1c(N)n(CCC2=CCCCC2)c2nc3ccccc3nc12	CYP2C9 inh 96, CYP2C19 inh 92
Cn1c2c(c(=O)n(C)c1=O)C(CC(=O)Nc1ccccc1)C(=O)N2 (stereo not given)	none
O=C(O)CCC(=O)Nc1nnc(C(F)(F)F)s1	none
c1ccc(SCc2nc(-c3ccccn3)no2)cc1	CYP2C19 inh 76
O=C1c2ccccc2NC(c2ccccn2)N1c1ccc(Cl)cc1 (stereo not given)	CYP2C9 inh 63
CC(C)CC(=O)NCCCN1CCN(CCCNC(=O)CC(C)C)CC1	none (no result: CYP2C9 inh, CYP2C19 inh, CYP2C9 activ, CYP2C19 activ)
CN1CCN(C(=O)C2=C[C@@H](C(C)(C)C)C[C@@H](OCc3ccc(CO)cc3)O2)CC1	none (no result: CYP2C9 inh, CYP2C19 inh, CYP2C9 activ, CYP2C19 activ)
COC(=O)C(C)Sc1nnc(-c2ccncc2)o1 (stereo not given)	CYP2C19 inh 89
CC(C)(C)N1[C@@H](CC(=O)O)c2cc(C(F)(F)F)ccc2S1(=O)=O	none (no result: CYP2C9 inh, CYP2C19 inh, CYP2C9 activ, CYP2C19 activ)
CCCCNC(=S)NC(=O)c1ccc(Cl)cc1Cl	none
O=C(Cc1ccccc1)N1CCCC(c2nc(-c3ccc(S(=O)(=O)N4CCCC4)cc3)no2)C1 (stereo not given)	CYP2C9 inh 73
COC(=O)CCCC1=CC2=CC(=O)C(C)(OC(=O)c3cccs3)C(=O)C2=CN1C1CC1 (stereo not given)	none (no result: CYP2C9 inh, CYP2C19 inh, CYP2C9 activ, CYP2C19 activ)
Cc1ccccc1-c1nc(CN2CCC(C(=O)NCCCN3CC(C)CC(C)C3)CC2)c(C)o1 (stereo not given)	none
Cn1nc([N+](=O)[O-])nc1N1CCN(c2ccc(F)cc2)CC1	none
CC1CCCCC1n1c(=S)[nH]c2ccccc2c1=O (stereo not given)	CYP2C19 inh 72
O=C(Nc1ccccc1)c1cccnc1N1CCCC1	none
Cc1ccc(S(=O)(=O)Cc2ccc(C(=O)N3CCCCCC3)o2)cc1	none
C=CCn1c(-c2csc3ccccc23)n[nH]c1=S	CYP2C9 inh 78, CYP2C19 inh 93
CS(=O)(=O)N(CCc1ccccc1)CC(=O)N1CCN(c2ccccc2F)CC1	none
CCn1c(C(C)NC(C)=O)nc2ccccc21 (stereo not given)	none
CC1CCCC(C)N1C(=O)CSc1nnc(NC(=O)c2cccs2)s1 (stereo not given)	none
NCCn1c(-c2ccccc2)cc(C(=O)O)c1-c1ccccc1F	none (no result: CYP2C9 inh, CYP2C19 inh, CYP2C9 activ, CYP2C19 activ)
O=C(Cn1cc(C(=O)COc2ccccc2)c2ccccc21)NCc1ccco1	CYP2C9 inh 78.0
O=C(NC1CCCC1)C1CCCN(S(=O)(=O)c2cnc[nH]2)C1 (stereo not given)	none
Cc1ccc(S(=O)(=O)CC#CCOC(=O)c2ccc([N+](=O)[O-])cc2)cc1	none
COc1ccc(S(=O)(=O)NNC(=O)c2csc(-n3nc(C)cc3C(F)(F)F)n2)cc1OC	CYP2C9 inh 54
O=C(NCc1cccnc1)C1CCN(S(=O)(=O)c2cccnc2)CC1	none
COC(=O)c1ccccc1S(=O)(=O)N(Cc1ccco1)Cc1cc2cc(OC)ccc2[nH]c1=O	CYP2C19 inh 68
O=C(CN1C(=O)c2ccccc2S1(=O)=O)NC1CCCCCC1	CYP2C19 inh 66
Cc1ccnc(NC(=O)CSc2cc(=O)n(C)c3ccccc23)c1	CYP2C9 activ 3.1, CYP2C19 activ 2.3
Cc1ccc(NCC(=O)N/N=C/c2ccc(OC(=O)c3ccco3)cc2)cc1	none
CN(C)c1cc(O)c(C(=S)Nc2ccccc2)c(N(C)C)c1	CYP2C19 inh 79 (no result: Cav3 T inh)
CCCC(=O)c1c[nH]c(C(=O)NCCc2ccccn2)c1	none
CN(C)c1ccnc(Oc2ccc(C(C)(C)C)cc2)c1C#N	none
CCOC(=O)N1CCN(C(=O)CCCn2nc(C)c3sc4ccccc4c3c2=O)CC1	CYP2C9 activ 2.4
CCOc1nc(-c2ccccc2)ccc1-c1noc(COc2ccccc2)n1	CYP2C9 inh 80, CYP2C19 inh 60
CCc1ccc(/C=C2/SC(=S)N(CC(=O)Nc3nc4ccccc4s3)C2=O)cc1	CYP2C9 inh 53
Cc1ccc(-c2cn3cccnc3n2)cc1NC(=O)c1ccc(Br)o1	none
Cn1c(=O)c2c(ncn2CC(N)=O)n(C)c1=O	none
Cc1nn(Cc2ccc(C(=O)NC3CCCCC3)o2)c(C)c1Br	CYP2C9 inh 50, CYP2C19 inh 76
CC1CCCCC1NC(=O)COC(=O)c1ccccc1NC(=O)c1ccco1 (stereo not given)	none
CNC(=O)CN(C)S(=O)(=O)c1ccc(F)cc1	none
O=c1[nH]c2ccsc2c(=O)n1-c1ccc(F)cc1	none
O=C(COc1c(Br)cc(Br)c2cccnc12)N1CCc2ccccc2C1	none
COc1ccc(OC)c(N/C=C2/CCCCC2=O)c1	CYP2C9 inh 55

From PubChem
